IL1B NFkB pot: enhances IL-1B driven NFkB nuclear translocation | AID 819 | activation, % at 2 µM | 0.3% of 94,000 active | HUVEC IL-1B NFkB p65 nuclear translocation imaging;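 active = activation above 40%, about the mean plus 3 SD, also judged a hit on visual image review; inconclusive = activation above 40% but not a hit on visual review; inactive = activation not above 40% and no visual hit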;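 also: percent activation is computed from the nuclear over cytoplasmic p65 intensity ratio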
VCAM1 TNFa inh: reduces TNF alpha induced VCAM1 expression in HUVEC; HUVEC TNFa-induced VCAM-1 immunofluorescence, high-content imaging; inhibition, % at 2 µM; 0.48% of 95,000 active;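 active = inhibition above the batch mean plus 3 SD, with images confirmed as a hit by eye, cut at about 37% in these data; inconclusive = inhibition above that limit but hit not confirmed in images; inactive = inhibition not above that limit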;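 also: 0% = TNF-stimulated DMSO wells and 100% = unstimulated control wells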
E-sel TNF inh: blocks E-selectin expression induced by TNF alpha. inhibition, % at 2 µM. HUVEC TNFa-induced E-selectin immunofluorescence, high content. 0.71% of 120,000 active;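 active = inhibition above the batch mean plus 3 SD, and confirmed as a hit on visual image review, cut at about 43% in these data; inconclusive = passes the inhibition cutoff but fails visual image review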;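 also: 0% = TNF-stimulated DMSO wells and 100% = unstimulated control wells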
HUVEC tox TNFa: toxic to HUVEC cells under TNF alpha stimulation; HUVEC TNFalpha-stimulated, Hoechst cell count, imaging; AID 848; 0.17% of 93,000 active; cell count reduction, % at 2 µM;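 active = cell count reduction exceeding the screen mean by over 5 SD, scaled to untreated wells per plate, cut at about 78% in these data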;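 also: cells counted after 24 h of TNF alpha exposure following the 1 h pretreatment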
NFkB transloc inh: blocks IL-1B driven NFkB nuclear translocation in HUVEC cells; HUVEC IL-1B NFkB p65 nuclear translocation imaging; 0.43% of 94,000 active; inhibition, % at 2 µM;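 active = inhibition above about 30% together with a positive call from visual inspection of the well image, limit read from the data; inconclusive = inhibition above a set limit but visual check negative; inactive = inhibition not above a set limit, visual check negative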;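 also: nuclear over cytoplasmic p65 intensity ratio measured by imaging; 0% = IL-1B stimulated DMSO wells and 100% = unstimulated DMSO wells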
IL1B cytotox: toxic to HUVEC cells under IL-1B stimulation; 0.41% of 94,000 active; cell count reduction, % at 2 µM; HUVEC cell count loss, Hoechst imaging, IL-1B stimulated;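 active = cell count reduction more than 3 SD above the screen-wide mean, cut at about 70% in these data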;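 also: normalized per plate to untreated control cells as the no-loss baseline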
An asterisk follows results filed as active; ? = inconclusive; nt = no result given. Compounds with a hit are over-represented: about 1.7% of the library has one in this group of screens.

SMILES	IL1B NFkB pot	VCAM1 TNFa inh	E-sel TNF inh	HUVEC tox TNFa	NFkB transloc inh	IL1B cytotox
N#C/C(=C/c1ccc(N2CCCCCC2)o1)c1ccc(F)cc1	-44.2	2.9	-6.3	-3.6	44.2*	21.9
Cc1cc(C)c(NC(=O)CSc2ccc(-c3cccnc3)nn2)c(C)c1	nt	nt	-7.4	nt	nt	nt
O=[N+]([O-])c1ccccc1Sc1nccn1Cc1ccccc1	nt	nt	-1.7	nt	nt	nt
CCOC(=O)/C(=C/c1c2ccccc2cc2ccccc12)NC(=O)c1ccccc1	-96.6	-4.6	-14.7	nt	-5.7	91.8*
O=C(COc1ccc(/C=N/NS(=O)(=O)c2ccccc2)cc1)Nc1ccc(F)cc1	-95.0	-23.0	-12.4	nt	-9.7	84.3*
Cc1noc(C)c1CSc1nc2ccccc2c(=O)n1-c1ccc(Cl)cc1	-1.4	-18.1	7.0	-9.8	1.4	88.7*
COc1ccc2[nH]c(=O)c(CN(C(=O)c3ccncc3)C(C)C)cc2c1	0.8	95.4*	4.4	-77.1	-0.8	1.7
CN(C)S(=O)(=O)c1ccc(NS(=O)(=O)/C=C/c2ccccc2)cc1	12.9	14.0	98.7*	-46.5	-12.9	-12.0
COc1cccc(-c2nc(CS(=O)CC(=O)NCCCOC(C)C)c(C)o2)c1 (stereo not drawn)	-10.1	-1.3	-15.2	-8.7	10.1	-14.0
CC1CCCC(NCC(=O)Nc2ccc(C(N)=O)cc2)C1C (stereo not drawn)	nt	nt	-12.1	nt	nt	nt
COc1cc2c(cc1OC)CN(C(=O)c1ccccc1C(=O)O)CC2	2.6	8.2	11.8	-4.1	-2.6	26.2
COc1c(C)cc(Br)cc1C(=O)Nc1cccc(NC(=O)c2ccco2)c1	21.9	9.7	-4.9	-12.5	-21.9	87.2*
CCC(C(=O)N1CCc2cc(OC)c(OC)cc2C1)c1ccccc1 (stereo not drawn)	-4.5	11.5	99.9*	-17.9	4.5	-4.7
Cc1ccccc1-n1c(C)nnc1SCC(=O)N1CC(=O)Nc2ccccc21	nt	nt	3.3	nt	nt	nt
CCOCCc1nnc(NC(=O)COC)s1	-0.8	7.3	0.1	-6.6	0.8	84.4*
Cc1cccc(S(=O)(=O)NCC2CCCO2)c1 (stereo not drawn)	-3.9	0.2	5.0	-7.4	3.9	-6.8
Cc1cc2cc(CCNC(=O)c3ccc(Br)o3)c(=O)[nH]c2cc1C	11.7	-34.5	nt	-35.4	-11.7	-29.0
Cc1ccc(-c2nc(N)sc2CC(=O)OCC(=O)NCC2CCCO2)cc1 (stereo not drawn)	nt	nt	-19.3	nt	nt	nt
O=C(O)C1CCCCN1S(=O)(=O)c1ccc(Cl)s1 (stereo not drawn)	-10.6	4.0	6.9	-3.5	10.6	3.3
CCSc1nc2sc3c(c2c2nnc(SCC(=O)NCc4ccco4)n12)CCCC3	5.0	27.3	-20.9	-7.9	-5.0	-35.3
O=S(=O)(N/N=C\C=C\c1ccccc1)c1ccc(Cl)cc1	11.5	10.1	-52.3	-15.7	-11.5	12.4
CCOC(=O)c1cc(NC(=O)Nc2ccccn2)c(C)nc1C	nt	nt	18.5	nt	nt	nt
CCOC(=O)c1cnn(-c2nc(CC)nc3sc4c(c23)CCC4)c1N	-9.5	91.9*	nt	76.5	9.5	-30.1
O=S1(=O)CCN(C(CCO)c2cccc(C(F)(F)F)c2)CC1 (stereo not drawn)	nt	nt	94.8*	nt	nt	nt
O=C1CC(c2ccccc2)Cc2nc(NC3CC3)ncc21 (stereo not drawn)	nt	nt	-4.1	nt	nt	nt
SMILES	IL1B NFkB pot	VCAM1 TNFa inh	E-sel TNF inh	HUVEC tox TNFa	NFkB transloc inh	IL1B cytotox
O=C(CSc1ccccn1)N/N=C/c1ccccc1[N+](=O)[O-]	nt	nt	62.3*	nt	nt	nt
O=C(c1cc(-c2ccncc2)nc2ccc(Br)cc12)N1CCN(c2ccccn2)CC1	8.1	100.0*	-17.6	nt	-8.1	-38.8
CCOC(=O)C1CCCN(Cc2ccccc2F)C1 (stereo not drawn)	nt	nt	74.6*	nt	nt	nt
COc1ccc(CC2(CO)CCN(Cc3cccn3-c3ccccn3)CC2)cc1	nt	nt	-0.4	nt	nt	nt
CS(=O)(=O)c1nc(-c2cccs2)cc(C(F)(F)F)n1	-30.6	-0.2	19.1	8.3	30.6*	0.0
CCCNC(=O)C1CCN(S(=O)(=O)c2c(C)noc2/C=C\c2ccc(OC)cc2)CC1	-16.9	-1.0	76.2*	2.2	16.9	5.1
COC(=O)c1cc(OC)c(OC)cc1NC(=S)N1CCCCC1	11.8	11.1	-0.3	-6.0	-11.8	-18.6
C[C@@H]1CC[C@@]2(O[C@H](CCO)C[C@@H](O)[C@@H]2O)O1	nt	nt	63.5*	nt	nt	nt
COc1ccc2cc(CN(CCO)C(=O)c3ccccc3F)c(=O)[nH]c2c1	3.5	-1.1	99.7*	0.8	-3.5	-36.4
COc1cc(C2Nc3ccc4ncccc4c3C3=C2C(=O)CCC3)cc(OC)c1O (stereo not drawn)	-12.0	91.2*	-6.3	-18.0	12.0	16.7
COc1ccccc1N1CCN(c2cc(N3CCCC3)nc(C)n2)CC1	30.2	12.1	100.0*	28.7	-30.2	-8.3
CCN=c1sc2ccccc2n1CC(O)COc1ccccc1 (stereo not drawn)	-8.9	2.5	20.7	7.2	8.9	-129.1
Cc1ccc(NC(=O)Cn2ccc([N+](=O)[O-])n2)cc1Cl	nt	nt	-37.2	nt	nt	nt
COc1ccc(-n2nc([N+](=O)[O-])c(=NCCc3ccc(Cl)cc3)n2O)cc1	6.7	3.5	55.5*	2.4	-6.7	1.5
Cc1ccc(C)c(N(CC(=O)NCCSCc2ccco2)S(C)(=O)=O)c1	16.0	-7.1	62.6*	-20.3	-16.0	-9.0
CCOC(=O)C1CCCN(S(=O)(=O)c2cn(C)c(=O)n(C)c2=O)C1 (stereo not drawn)	-9.8	-24.4	nt	79.3*	9.8	0.0
COc1cc(NC(=O)CSc2nc(C)c(C)c(C)n2)cc(OC)c1	nt	nt	-13.1	nt	nt	nt
O=C(CCSCCc1ccccn1)Nc1c(F)c(F)c(F)c(F)c1F	nt	nt	-4.7	nt	nt	nt
COc1ccccc1N1CCN(c2cc(C)nc3nc(C)nn23)CC1	nt	nt	17.8	nt	nt	nt
CCOC(=O)Nc1nnc(CCc2ccccc2)s1	-100.7	2.0	-1.6	-14.2	100.7*	-4.9
O=C(c1ccco1)N1CCN(C(=O)N2c3ccccc3Sc3ccccc32)CC1	-24.3	82.7*	-5.8	72.8	24.3	36.7
CC1Cc2cccc3c(O)c(C(=O)c4nn[nH]n4)c(=O)n1c23 (stereo not drawn)	nt	nt	25.5	nt	nt	nt
COc1cccc(NC(=S)/C(=C(\[O-])c2ccc([N+](=O)[O-])cc2)[n+]2ccccc2)c1	nt	nt	-18.8	nt	nt	nt
Cc1ccc(Nc2ccc(S(=O)(=O)N3CCOCC3)cc2[N+](=O)[O-])c(C)c1	nt	nt	29.8	nt	nt	nt
COc1ccccc1S(=O)(=O)Cc1ccc(C(=O)NC2CCCCC2)o1	0.6	19.4	2.2	-6.1	-0.6	5.7
O=C1CC(c2ccccc2)Cc2nc3ncnn3cc21 (stereo not drawn)	-18.0	59.8*	11.9	41.0	18.0	13.1
CC(C(=O)O)C1SC(=O)NC1=O (stereo not drawn)	-6.3	1.9	70.3*	-15.2	6.3	0.0
CC(C)N(CCNCc1nnc(-c2ccccc2)o1)C(C)C	nt	nt	-45.1	nt	nt	nt

From PubChem BioAssay
